Drawing on ChEMBL document CHEMBL2218924, “A broad activity screen in support of a chemogenomic map for kinase signalling research and drug discovery” (Biochem J, 2013), this text covers residual activity for 1 compound.

The target in experiment [1] is T1, Ephrin type-A receptor 3 (Homo sapiens) (UniProt P29320).
T1 sequence (whole entry): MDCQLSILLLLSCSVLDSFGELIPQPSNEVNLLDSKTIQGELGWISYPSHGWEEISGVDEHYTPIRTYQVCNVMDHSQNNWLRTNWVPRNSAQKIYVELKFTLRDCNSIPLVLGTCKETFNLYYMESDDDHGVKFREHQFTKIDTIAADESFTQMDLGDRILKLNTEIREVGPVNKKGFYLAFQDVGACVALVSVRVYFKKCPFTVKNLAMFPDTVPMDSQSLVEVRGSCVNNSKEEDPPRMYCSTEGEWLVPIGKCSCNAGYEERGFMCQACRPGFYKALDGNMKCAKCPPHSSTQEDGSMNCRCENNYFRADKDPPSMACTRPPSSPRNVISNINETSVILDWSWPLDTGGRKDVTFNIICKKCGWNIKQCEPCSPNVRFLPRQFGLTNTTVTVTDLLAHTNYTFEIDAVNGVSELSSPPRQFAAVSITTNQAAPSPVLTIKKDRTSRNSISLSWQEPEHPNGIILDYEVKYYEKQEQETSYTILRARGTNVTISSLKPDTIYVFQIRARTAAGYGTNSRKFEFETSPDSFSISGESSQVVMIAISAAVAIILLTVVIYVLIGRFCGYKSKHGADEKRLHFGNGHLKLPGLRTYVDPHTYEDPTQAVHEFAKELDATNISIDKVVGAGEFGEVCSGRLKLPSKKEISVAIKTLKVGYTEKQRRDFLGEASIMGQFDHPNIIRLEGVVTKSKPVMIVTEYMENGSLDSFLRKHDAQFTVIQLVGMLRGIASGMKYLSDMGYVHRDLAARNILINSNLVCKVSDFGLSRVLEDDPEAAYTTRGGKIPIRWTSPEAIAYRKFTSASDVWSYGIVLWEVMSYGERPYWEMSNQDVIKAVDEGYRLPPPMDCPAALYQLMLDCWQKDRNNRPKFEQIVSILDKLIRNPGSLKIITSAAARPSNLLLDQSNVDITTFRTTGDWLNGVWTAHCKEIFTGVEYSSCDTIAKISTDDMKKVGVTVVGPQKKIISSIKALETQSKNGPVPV
The following applies: at 10 µM.

The target in experiment [2] is Ephrin type-A receptor 4 (Homo sapiens) (UniProt P54764). The following applies: at 1 µM.
The target is the same in experiment [3]. The following applies: at 10 µM.
Experiment [4] deals with Ephrin type-A receptor 5 (Homo sapiens) (UniProt P54756). The following applies: at 1 µM.
The target is the same in experiment [5]. The following applies: at 10 µM.
Experiment [6] deals with Ephrin type-A receptor 7 (Homo sapiens) (UniProt Q15375). The following applies: at 1 µM.
For experiment [7] the target is unchanged. The following applies: at 10 µM.
In experiment [8] the target is T2, Ephrin type-A receptor 8 (Homo sapiens) (UniProt P29322).
T2 sequence (whole entry): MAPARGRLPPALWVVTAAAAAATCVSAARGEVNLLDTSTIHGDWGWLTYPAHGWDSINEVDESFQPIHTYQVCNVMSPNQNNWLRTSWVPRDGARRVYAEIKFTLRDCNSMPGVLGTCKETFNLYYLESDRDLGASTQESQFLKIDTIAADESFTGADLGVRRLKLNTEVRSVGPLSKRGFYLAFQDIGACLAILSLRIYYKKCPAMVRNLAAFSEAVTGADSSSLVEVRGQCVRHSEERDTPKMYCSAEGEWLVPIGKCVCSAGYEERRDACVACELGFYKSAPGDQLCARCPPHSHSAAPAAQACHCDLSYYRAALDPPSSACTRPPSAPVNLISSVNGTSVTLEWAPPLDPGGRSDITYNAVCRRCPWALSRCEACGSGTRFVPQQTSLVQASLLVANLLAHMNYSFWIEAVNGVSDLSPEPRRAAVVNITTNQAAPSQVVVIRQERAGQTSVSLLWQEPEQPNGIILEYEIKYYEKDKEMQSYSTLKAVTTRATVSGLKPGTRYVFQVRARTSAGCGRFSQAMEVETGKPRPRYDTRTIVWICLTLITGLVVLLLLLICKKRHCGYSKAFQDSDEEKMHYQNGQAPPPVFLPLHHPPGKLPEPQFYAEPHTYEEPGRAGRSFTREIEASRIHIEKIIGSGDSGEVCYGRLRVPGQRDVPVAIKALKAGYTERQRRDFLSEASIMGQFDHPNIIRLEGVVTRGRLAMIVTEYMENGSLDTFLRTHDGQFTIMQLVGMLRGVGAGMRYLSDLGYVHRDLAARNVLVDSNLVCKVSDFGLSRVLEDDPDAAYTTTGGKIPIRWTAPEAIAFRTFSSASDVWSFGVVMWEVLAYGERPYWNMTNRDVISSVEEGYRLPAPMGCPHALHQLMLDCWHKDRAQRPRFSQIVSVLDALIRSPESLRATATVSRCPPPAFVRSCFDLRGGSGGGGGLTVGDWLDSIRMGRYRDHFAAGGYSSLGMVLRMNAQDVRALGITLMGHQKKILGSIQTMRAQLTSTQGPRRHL
The following applies: at 1 µM.

Experiment [9] has as its target T2, Ephrin type-A receptor 8 (Homo sapiens). The following applies: at 10 µM.
For experiment [10], the target named is T3, Ephrin type-B receptor 1 (Homo sapiens) (UniProt P54762).
T3 sequence (whole entry): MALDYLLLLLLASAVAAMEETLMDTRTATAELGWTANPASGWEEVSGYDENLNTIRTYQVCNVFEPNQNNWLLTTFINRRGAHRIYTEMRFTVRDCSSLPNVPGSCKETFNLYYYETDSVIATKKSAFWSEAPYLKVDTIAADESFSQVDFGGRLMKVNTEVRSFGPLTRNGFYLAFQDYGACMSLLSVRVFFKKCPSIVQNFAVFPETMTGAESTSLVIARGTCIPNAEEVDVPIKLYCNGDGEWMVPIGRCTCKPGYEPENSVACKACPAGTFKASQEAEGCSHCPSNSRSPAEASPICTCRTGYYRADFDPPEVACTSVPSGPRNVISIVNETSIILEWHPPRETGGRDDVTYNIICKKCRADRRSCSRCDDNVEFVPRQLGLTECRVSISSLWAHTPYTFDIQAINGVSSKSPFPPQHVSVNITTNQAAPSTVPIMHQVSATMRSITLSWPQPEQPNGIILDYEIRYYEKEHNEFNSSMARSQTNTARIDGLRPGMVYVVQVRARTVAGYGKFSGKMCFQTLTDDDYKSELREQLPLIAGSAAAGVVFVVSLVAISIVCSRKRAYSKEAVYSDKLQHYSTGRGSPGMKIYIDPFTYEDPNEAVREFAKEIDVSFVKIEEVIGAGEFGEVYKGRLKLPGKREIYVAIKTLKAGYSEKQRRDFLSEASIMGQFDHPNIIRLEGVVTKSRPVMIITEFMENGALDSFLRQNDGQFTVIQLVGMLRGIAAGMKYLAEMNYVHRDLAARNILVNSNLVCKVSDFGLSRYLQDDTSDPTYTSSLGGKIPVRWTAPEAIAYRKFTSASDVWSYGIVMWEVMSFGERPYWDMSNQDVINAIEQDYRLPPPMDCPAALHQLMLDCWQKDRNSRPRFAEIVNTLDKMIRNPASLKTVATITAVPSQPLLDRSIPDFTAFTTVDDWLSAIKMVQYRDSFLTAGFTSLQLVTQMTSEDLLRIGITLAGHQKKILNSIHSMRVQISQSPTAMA
The following applies: at 1 µM.

SMILES strings stand for the structures.

Ephrin type-A receptor 7 (Homo sapiens), sequence (Q15375 28-998 limits assumed): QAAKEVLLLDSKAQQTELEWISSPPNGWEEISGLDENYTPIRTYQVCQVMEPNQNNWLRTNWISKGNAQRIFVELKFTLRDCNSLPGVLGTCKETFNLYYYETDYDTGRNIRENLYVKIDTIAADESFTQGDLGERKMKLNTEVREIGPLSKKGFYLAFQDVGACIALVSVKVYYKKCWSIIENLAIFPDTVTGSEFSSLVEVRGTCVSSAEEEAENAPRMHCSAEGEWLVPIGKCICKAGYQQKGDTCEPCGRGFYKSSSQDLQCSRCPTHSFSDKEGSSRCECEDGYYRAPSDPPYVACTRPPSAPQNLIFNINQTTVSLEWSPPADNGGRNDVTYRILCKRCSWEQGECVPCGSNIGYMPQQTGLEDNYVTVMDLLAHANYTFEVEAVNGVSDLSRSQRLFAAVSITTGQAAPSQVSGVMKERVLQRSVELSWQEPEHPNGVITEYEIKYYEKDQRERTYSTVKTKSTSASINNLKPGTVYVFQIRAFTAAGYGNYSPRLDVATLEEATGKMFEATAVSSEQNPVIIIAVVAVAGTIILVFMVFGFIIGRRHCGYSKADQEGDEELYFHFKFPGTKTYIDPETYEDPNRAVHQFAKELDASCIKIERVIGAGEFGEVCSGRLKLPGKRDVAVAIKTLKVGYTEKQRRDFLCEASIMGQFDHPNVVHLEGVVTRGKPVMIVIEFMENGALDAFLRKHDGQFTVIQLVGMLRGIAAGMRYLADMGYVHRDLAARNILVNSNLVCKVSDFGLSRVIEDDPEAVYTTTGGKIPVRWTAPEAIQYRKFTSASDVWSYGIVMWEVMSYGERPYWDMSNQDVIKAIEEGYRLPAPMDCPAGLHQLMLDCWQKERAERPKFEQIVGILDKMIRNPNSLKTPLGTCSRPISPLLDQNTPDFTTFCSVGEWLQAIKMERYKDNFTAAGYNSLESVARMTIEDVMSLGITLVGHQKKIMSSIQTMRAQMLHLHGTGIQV
Ephrin type-A receptor 5 (Homo sapiens), sequence (P54756 whole entry): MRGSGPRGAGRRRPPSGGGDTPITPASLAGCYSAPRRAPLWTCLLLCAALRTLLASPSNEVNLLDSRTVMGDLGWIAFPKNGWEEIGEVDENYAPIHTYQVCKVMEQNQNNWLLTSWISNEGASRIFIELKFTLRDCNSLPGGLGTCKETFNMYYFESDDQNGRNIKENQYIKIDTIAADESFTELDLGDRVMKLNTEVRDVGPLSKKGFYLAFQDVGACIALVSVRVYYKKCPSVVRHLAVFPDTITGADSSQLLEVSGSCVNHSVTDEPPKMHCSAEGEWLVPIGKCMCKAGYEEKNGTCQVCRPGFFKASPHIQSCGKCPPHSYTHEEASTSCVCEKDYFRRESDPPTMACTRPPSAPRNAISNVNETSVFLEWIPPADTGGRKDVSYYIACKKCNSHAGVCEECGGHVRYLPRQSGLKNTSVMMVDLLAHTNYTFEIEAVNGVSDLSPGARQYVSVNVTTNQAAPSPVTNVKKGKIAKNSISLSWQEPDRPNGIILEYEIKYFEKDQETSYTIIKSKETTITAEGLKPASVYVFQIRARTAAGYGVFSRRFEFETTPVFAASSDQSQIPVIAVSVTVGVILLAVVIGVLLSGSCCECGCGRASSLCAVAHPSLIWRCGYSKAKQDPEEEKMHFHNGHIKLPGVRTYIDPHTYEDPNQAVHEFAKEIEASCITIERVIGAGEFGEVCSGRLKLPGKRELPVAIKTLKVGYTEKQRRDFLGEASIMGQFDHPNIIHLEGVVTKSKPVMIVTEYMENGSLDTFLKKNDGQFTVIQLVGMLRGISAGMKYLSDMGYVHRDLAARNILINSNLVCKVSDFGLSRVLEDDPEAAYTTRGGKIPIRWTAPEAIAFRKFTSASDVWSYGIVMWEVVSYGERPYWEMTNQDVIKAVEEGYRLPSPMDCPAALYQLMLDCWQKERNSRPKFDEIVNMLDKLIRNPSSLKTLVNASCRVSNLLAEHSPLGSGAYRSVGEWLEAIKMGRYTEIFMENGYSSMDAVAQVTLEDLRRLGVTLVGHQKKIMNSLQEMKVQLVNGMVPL
Ephrin type-A receptor 4 (Homo sapiens), sequence (P54764 whole entry): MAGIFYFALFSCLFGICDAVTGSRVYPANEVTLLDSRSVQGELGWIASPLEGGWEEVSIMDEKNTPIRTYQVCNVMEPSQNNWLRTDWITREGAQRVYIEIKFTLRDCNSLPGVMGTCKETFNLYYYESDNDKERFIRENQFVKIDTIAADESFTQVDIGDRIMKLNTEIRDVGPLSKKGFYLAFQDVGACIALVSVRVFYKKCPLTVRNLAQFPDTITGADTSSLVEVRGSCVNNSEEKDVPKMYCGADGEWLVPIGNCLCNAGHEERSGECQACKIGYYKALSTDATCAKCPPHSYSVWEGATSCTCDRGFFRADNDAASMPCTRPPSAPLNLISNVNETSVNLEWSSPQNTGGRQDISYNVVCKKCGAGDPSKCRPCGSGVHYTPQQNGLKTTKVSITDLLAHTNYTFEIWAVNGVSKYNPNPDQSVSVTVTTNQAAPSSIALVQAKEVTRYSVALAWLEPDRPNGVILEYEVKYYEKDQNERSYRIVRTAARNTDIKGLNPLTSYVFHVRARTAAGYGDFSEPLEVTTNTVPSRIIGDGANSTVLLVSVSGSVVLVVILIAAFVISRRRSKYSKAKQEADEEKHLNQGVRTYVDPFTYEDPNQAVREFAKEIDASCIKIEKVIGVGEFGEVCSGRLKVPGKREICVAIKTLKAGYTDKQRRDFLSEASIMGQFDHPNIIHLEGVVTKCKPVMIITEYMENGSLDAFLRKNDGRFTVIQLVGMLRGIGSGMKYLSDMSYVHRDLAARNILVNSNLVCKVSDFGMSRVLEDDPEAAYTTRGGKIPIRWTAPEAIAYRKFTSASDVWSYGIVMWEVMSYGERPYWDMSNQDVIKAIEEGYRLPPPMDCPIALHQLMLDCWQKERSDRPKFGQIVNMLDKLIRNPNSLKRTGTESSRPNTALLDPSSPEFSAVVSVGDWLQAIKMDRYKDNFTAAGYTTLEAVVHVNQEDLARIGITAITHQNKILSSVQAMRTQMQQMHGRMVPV

In the case of `O=C1NC(=O)/C(=C\c2ccc3nccnc3c2)S1`, the residual activity in experiment [1] was 87%; in experiment [2], 108%; in experiment [3], 106%; in experiment [4], 132%; in [5], 101%; in experiment [6], 97%. Also, the residual activity in experiment [7] was determined as 94%; in [8] it was 88%; in [9], 94%; in [10], 115%.

What is called residual activity is the signal under treatment as a percentage of the control signal.
